Screening results: PubChem BioAssay, several laboratories
An excerpt weighted towards active compounds, which were near 5.9% of everything screened.
Rtt109 HAT inh = blocks Candida albicans Rtt109/Vps75 acetyltransferase activity; 330,000 tested, 0.16% active; inhibition, % at 34.9 µM; purified Rtt109/Vps75, ThioGlo CoA-SH fluorescence, 4 h; Q5AAJ8;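 active means inhibition of at least 50% in every replicate; inconclusive means best replicate reaches 50% inhibition but some replicates fall short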
rCAG binder = binds r(CAG) RNA repeats; r(CAG) RNA repeat, TO-PRO-1 dye displacement fluorescence; 370,000 tested, 1.3% active; inhibition, % at 3 µM; AID 651821;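 active means inhibition above the plate cutoff, the mean of all test compounds on that plate plus 3 SD, cut at about 35% in these data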;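 further: 0% = DMSO alone and 100% = 100 µM mitoxantrone as full dye displacement; higher means more dye released from RNA so lower well fluorescence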
ABHD5 PLIN5 PPI = ABHD5-PLIN5 protein interaction inhibition; Split G. princeps luciferase complementation, luminescence, 4 h; Q00G26+Q8WTS1; inhibition, % at 4 µM; 360,000 tested, 0.78% active;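 active means inhibition above the mean inhibition across every tested compound plus 3 SD, cut at about 22% in these data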;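 further: 0% = DMSO only wells and the 100% control is not disclosed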
PRMT1 inh = blocks human protein arginine methyltransferase 1; Q99873; inhibition, % at 2.79 µM; recombinant PRMT1, activity-based probe fluorescence polarization; AID 652257; 370,000 tested, 1.3% active;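 active means inhibition above about 21% made by adding two undisclosed values, limit read from the data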
Target sequence (Q99873 whole entry, looked up): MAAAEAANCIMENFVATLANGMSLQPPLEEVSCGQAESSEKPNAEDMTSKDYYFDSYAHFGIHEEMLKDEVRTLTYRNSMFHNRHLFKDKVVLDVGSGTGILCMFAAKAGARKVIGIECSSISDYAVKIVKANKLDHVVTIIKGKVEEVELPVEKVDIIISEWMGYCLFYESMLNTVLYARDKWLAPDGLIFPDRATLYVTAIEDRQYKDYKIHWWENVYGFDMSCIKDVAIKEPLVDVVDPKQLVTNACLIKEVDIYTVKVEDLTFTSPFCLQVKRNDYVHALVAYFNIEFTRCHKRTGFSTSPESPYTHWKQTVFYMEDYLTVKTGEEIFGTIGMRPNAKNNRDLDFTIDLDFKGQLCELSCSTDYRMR
LANA-H2B inh = blocks KSHV LANA binding to histone H2A/H2B; Q9QR71; cell-free LANA-H2A/H2B peptide, fluorescence polarization; inhibition, % (test concentration not listed); 320,000 tested, 0.6% active; AID 2629; in the data active means inhibition mostly above about 10%, no sharp cut-off; inactive means mostly below about 6.7%
ALR inh = human ALR oxidase inhibition via reduced H2O2; P55789; purified ALR, DTT oxidation, H2O2 HRP-luminol luminescence; inhibition, % (concentration not given with the values); 290,000 tested, 3.8% active;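 active means mean replicate inhibition above about 79%, with every replicate also reaching it, limit read from the data; inconclusive means only one of the two criteria met; inactive means mean below limit and not every replicate reaching it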
Target sequence (P55789 whole entry, looked up): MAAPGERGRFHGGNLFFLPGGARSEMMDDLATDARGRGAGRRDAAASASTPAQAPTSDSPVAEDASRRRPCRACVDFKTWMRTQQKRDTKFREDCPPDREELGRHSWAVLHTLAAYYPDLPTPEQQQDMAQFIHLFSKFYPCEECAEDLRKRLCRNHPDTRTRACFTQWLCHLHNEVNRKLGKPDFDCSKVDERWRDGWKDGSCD
* marks the source's active call; other numbers are inactive results.

`CC(C)NC(=O)NC1CCN(CC(=O)Nc2ccc3c(c2)OCCO3)CC1` gave rCAG binder 3 and PRMT1 inh 4.
Screening C=C(C)C(=O)OC1(C(F)(F)F)Oc2cc(C)ccc2NC1=O (centres undefined) returned Rtt109 HAT inh -1, rCAG binder -9, ABHD5 PLIN5 PPI 8, PRMT1 inh -1, LANA-H2B inh 1 and ALR inh 98*.
For COC(=O)N1C[C@H](Oc2ncccn2)[C@H]2C[C@@H]1c1ccccc1O2 the results were rCAG binder 2 and PRMT1 inh -5.
N#C/C(=C\c1ccncc1)c1nc2c(s1)CCCC2 was read as Rtt109 HAT inh 57*, rCAG binder -4, ABHD5 PLIN5 PPI 2, PRMT1 inh -7, LANA-H2B inh -2 and ALR inh 16.
Screening COc1ccc2[nH]c(C(=O)O)c(NS(=O)(=O)c3ccc(Cl)s3)c2c1 returned Rtt109 HAT inh 4, rCAG binder 23, ABHD5 PLIN5 PPI -13, PRMT1 inh 1, LANA-H2B inh -2 and ALR inh 99*.
For COC(=O)[C@]12C[C@H](CC(=O)NCc3ccc(OC)c(OC)c3)C(=O)N(Cc3ccc(Cl)cc3Cl)C1=C[C@H](C1CCCC1)O[C@@H]2C the results were rCAG binder 10 and PRMT1 inh 1.
Screening Oc1c(C(c2cccs2)N2CCN(c3ccccc3)CC2)sc2ncnn12 (centres undefined) returned Rtt109 HAT inh 5, rCAG binder 2, ABHD5 PLIN5 PPI 1, PRMT1 inh 5, LANA-H2B inh 3 and ALR inh 97*.
CCN(CC)c1ccc(-c2nn3c(-c4ccccc4Cl)nnc3s2)cc1 was read as rCAG binder 9 and PRMT1 inh 0.
CCN(CC)S(=O)(=O)c1ccc(N2CCOCC2)c(NC(=O)COc2ccc(OC)cc2)c1 was read as Rtt109 HAT inh 1, rCAG binder 0, ABHD5 PLIN5 PPI -2, PRMT1 inh 0, LANA-H2B inh active and ALR inh 1.
COc1cccc2cc(-c3csc(NC(=O)CCC(=O)NCCCN4CCC(C)CC4)n3)c(=O)oc12 was read as Rtt109 HAT inh 1, rCAG binder 3, ABHD5 PLIN5 PPI 1, PRMT1 inh 1, LANA-H2B inh -4 and ALR inh 9.
CN(C)/N=C/c1ccc(/C=N/NC(N)=S)o1 was read as Rtt109 HAT inh 4, rCAG binder 2, ABHD5 PLIN5 PPI -2, PRMT1 inh -2, LANA-H2B inh 4 and ALR inh 99*.
For CC(=O)C1(C)C(=O)N(c2ccc(C)cc2)C(=O)N1c1ccc(C)cc1 (centres undefined) the results were Rtt109 HAT inh -3, rCAG binder 1, ABHD5 PLIN5 PPI 4 and PRMT1 inh -2.
Screening Cc1cc2c(Nc3ccc(C(=O)O)cc3)ncnc2s1 returned rCAG binder 0, ABHD5 PLIN5 PPI -1, PRMT1 inh 3, LANA-H2B inh -2 and ALR inh -4.
`CCN(c1ccc(C(=O)CSc2nnc(C3CC3)n2C2CC2)cc1)S(C)(=O)=O` gave Rtt109 HAT inh -4, rCAG binder 2, ABHD5 PLIN5 PPI -4, PRMT1 inh 4, LANA-H2B inh -2 and ALR inh 96*.
COC(=O)[C@]12C[C@H](CC(=O)NCC3CCCCC3)C(=O)N(Cc3cccc4ccccc34)C1=C[C@H](C(C)(C)C)O[C@@H]2C was read as rCAG binder 5 and PRMT1 inh 5.
Nc1ccc(Cc2nc3cc4ccccc4cc3[nH]2)cc1 was read as rCAG binder 3, PRMT1 inh 0, LANA-H2B inh -9 and ALR inh -6.
O=C(C1CC1)N1CCN=C1SCc1ccc(F)cc1 was read as Rtt109 HAT inh -2, rCAG binder 1, ABHD5 PLIN5 PPI 2, PRMT1 inh -2, LANA-H2B inh 2 and ALR inh 100*.
Screening COc1ccc(NC(=O)c2cc(-c3ccc(C)o3)nc3ccccc23)c(OC)c1 returned rCAG binder 2, ABHD5 PLIN5 PPI 5, PRMT1 inh 6, LANA-H2B inh 2 and ALR inh -17.
For O=C(CCN1CCOCC1)c1ccccc1 the results were Rtt109 HAT inh 3, rCAG binder -1, ABHD5 PLIN5 PPI 3, PRMT1 inh 0, LANA-H2B inh -2 and ALR inh 8.
For CC(=O)c1ccc(S(=O)(=O)Nc2cccc(S(=O)(=O)NC3=NCCC3)c2)cc1 the results were Rtt109 HAT inh -2, rCAG binder 5, ABHD5 PLIN5 PPI 3, PRMT1 inh -1, LANA-H2B inh 4 and ALR inh 100*.
For Cc1c(C(=O)Nc2ccc(S(=O)(=O)N(C)C3CCN(C)CC3)cc2)oc2c(Cl)cccc12 the results were Rtt109 HAT inh 66*, rCAG binder 0, ABHD5 PLIN5 PPI 11, PRMT1 inh -2, LANA-H2B inh -3 and ALR inh 13.
`CCOc1ccc(N=C2NN=C(c3cc(C)n(CC4CCCO4)c3C)CS2)cc1` (centres undefined) gave Rtt109 HAT inh -6, rCAG binder 11, ABHD5 PLIN5 PPI 1, PRMT1 inh -1 and LANA-H2B inh -36.
Fc1ccc(COc2ccc(C(=S)N3CCCC3)cc2)cc1 was read as Rtt109 HAT inh -7, rCAG binder -6, ABHD5 PLIN5 PPI -3, PRMT1 inh 2, LANA-H2B inh 22* and ALR inh 15.
`COc1ccccc1/C=C/CN1CCN(Cc2ccc(C)o2)C(CCO)C1` (centres undefined) gave rCAG binder -8, ABHD5 PLIN5 PPI 2, PRMT1 inh -2, LANA-H2B inh 3 and ALR inh 8.
Screening CCOc1cccc(/C=N/NC(=O)CC2C(=O)NN=C2C)c1O (centres undefined) returned Rtt109 HAT inh 0, rCAG binder 3, ABHD5 PLIN5 PPI 2, PRMT1 inh 1, LANA-H2B inh 2 and ALR inh 98*.
CCc1ccc(S(=O)(=O)/N=C2\C=CC(=O)c3ccccc32)cc1 was read as LANA-H2B inh 2 and ALR inh -20.
COCCNc1ncnc2c1ncn2[C@H]1CN(Cc2ccncc2)C[C@@H](CO)O1 was read as rCAG binder 1, ABHD5 PLIN5 PPI 10 and PRMT1 inh 5.
`COc1cc(/C=N/N2CCOCC2)ccc1OCc1ccccc1` gave Rtt109 HAT inh 1, rCAG binder -2, ABHD5 PLIN5 PPI -16, PRMT1 inh -4, LANA-H2B inh 3 and ALR inh -5.
For CC1(C)CC(=O)C(C(c2ccco2)C2C(=O)CC(C)(C)CC2=O)C(=O)C1 the results were Rtt109 HAT inh 1, rCAG binder 10, ABHD5 PLIN5 PPI 14, PRMT1 inh 4, LANA-H2B inh -2 and ALR inh 83*.
Screening CC1=C(C(=O)N(C)C)CC(CC(=O)NC2CCCC2)C(=O)N1CCC1=CCCCC1 (centres undefined) returned rCAG binder 0, ABHD5 PLIN5 PPI -7 and PRMT1 inh -6.
